102 molecules from PubChem BioAssay AID1347131 (National Center for Advancing Translational Sciences (NCATS), 2019) can be followed below.

SMILES strings stand for the structures. The campaign covered roughly 410,000 compounds. About 2,000 (0.49%) were called active. Entries that show only a call come without a potency. About 8% were inconclusive and are not listed. The call rests on the fitted dose curve; tested in HEK293 reporter line. This excerpt belongs to a sample that is enriched for actives.
Potency means the concentration at half of the fitted maximal effect.

A short description of this test: qHTS Assay for Foot and Mouth Disease Virus Antivirals: Primary Screen against the MLPCN compound library. Further: nearly all actives have a fitted effect of over 55% in size. As to conditions: FMDV antiviral cell-based qHTS; series mostly up to 57.9 µM.
As for `Cn1c(=O)c2c(nc(N3CCCCC3)n2CC(O)COc2ccccc2)n(C)c1=O` (configuration not stated), the Potency result was “inactive”.

For `COc1cccc(NC(=S)NCc2cccs2)c1`, the Potency result was “inactive”.

For `Cc1ccc(Nc2nc(N)nc(CN3CCN(c4ccccc4F)CC3)n2)cc1`, the Potency result is “inactive”.

For `Cc1sc(NC(=O)c2ccccc2)c(C(=O)c2ccccc2)c1C`, the Potency entry is “inactive”.

Turning to `Brc1ccc([C@H]2C=C[C@H]3CCCN4CC[C@H]2[C@@H]3[C@]42CO2)cc1`, the Potency result is “inactive”.

For the molecule `O=C(C1COc2ccccc2O1)N1CCN(S(=O)(=O)c2ccccc2)CC1` (configuration not stated), the Potency entry is “inactive”.

With `O=C(N/N=C/c1ccc2ncccc2c1)c1ccco1`, the Potency is 14.1 µM (active).

Turning to `Cc1cc(NC(=O)c2ccc(N(C)S(=O)(=O)c3ccccc3)cc2)no1`, the Potency entry is “inactive”.

As for `N=c1ccn(Cc2ccc(Cl)c(Cl)c2)cc1`, the Potency entry is “inactive”.

As for `COc1ccc2nc(NC(=O)c3ccco3)sc2c1`, the Potency is 15.8 µM (active).

As for `Cc1ccc2nc(-c3ccc(NC(=O)COC(=O)c4cncc(Br)c4)cc3)sc2c1`, the Potency is 17.8 µM (active).

Turning to `CC1(c2nnc(-c3ccncc3)o2)CC(c2ccc([N+](=O)[O-])cc2)=NO1` (configuration not stated), the Potency entry was “inactive”.

Turning to `O=C(CSc1nc(=O)n(CCN2CCOCC2)c2c1CCC2)Nc1ccc(OC(F)(F)F)cc1`, the Potency entry is “inactive”.

Consider `Cc1ccc2c(c1)N(C(=O)Nc1cccc3c1CCCC3)CCO2`, for which the Potency entry was “inactive”.

Take `Cc1ccc(NC(=O)CN2C(=O)NC3(CCCCC3C)C2=O)cc1S(=O)(=O)N1CCCCC1` (configuration not stated): the Potency result is “inactive”.

With `O=C(Nc1ccccn1)C(F)(F)C(F)(F)C(F)(F)C(F)(F)C(=O)Nc1ccccn1`, the Potency entry is “inactive”.

For the molecule `Cc1nn2cc(-c3ccc(OC(C)C)cc3)nc2s1`, the Potency was 14.1 µM (active).

`COc1ccc(Nc2ccc(N3C(=O)CC(C)C3=O)cc2[N+](=O)[O-])cn1` (configuration not stated): the Potency result is “inactive”.

Take `CC(=O)Nc1ccc(S(=O)(=O)Nc2nc3ccccc3s2)cc1`: the Potency entry was “inactive”.

On to `Nc1nonc1C(=O)NCCNCc1ccc(Cl)c(Cl)c1`, for which the Potency result is “inactive”.

With `Cc1ccc(OCC(=O)Nc2ccc3c(c2)nc(CCNC(=O)c2ccco2)n3C)cc1`, the Potency result was “inactive”.

With `Cc1cc(-c2nc3cc(F)ccc3s2)ccc1N`, the Potency was 12.6 µM (active).

On to `CCn1c(=O)c(C(=O)NCc2ccc(OC)c(OC)c2)c(O)c2ccccc21`, for which the Potency entry was “inactive”.

`CC(C)(C)c1ccc(C(=O)O/N=C(\N)c2ccccn2)cc1`: the Potency result was “inactive”.

Turning to `COc1ccc(-c2cc(C(F)(F)F)nc(N3CCN(C)CC3)n2)cc1OC`, the Potency result was “inactive”.

With `O=C(c1cc(-c2ccc(Cl)cc2Cl)on1)N1CCCC1`, the Potency is 12.6 µM (active).

Consider `O=C(COc1ccc(F)cc1)Nc1ccc2nc(SCC(=O)N3CCOCC3)sc2c1`, for which the Potency is 25.1 µM (active).

As to `CSc1ccccc1NC(=O)CSCc1ccc(Br)cc1`, the Potency result is “inactive”.

As to `CC(C)(C)OC(=O)N1CCC(c2c(C(=O)N3CCN(Cc4ccccc4)CC3)cnn2-c2ccc(Cl)cc2)CC1`, the Potency entry was “inactive”.

With `Cc1cc(C)n2nc(C)c(-c3ccc(Cl)cc3)c2n1`, the Potency result is “inactive”.

Turning to `CCOc1ccc2nc(NC(=O)c3cccn(Cc4ccc(C)cc4)c3=O)sc2c1`, the Potency entry is “inactive”.

Turning to `CN(CCC#N)c1ccc(/C=C(\C#N)c2ccccn2)cc1`, the Potency is 14.1 µM (active).

For the molecule `CCN(CC)S(=O)(=O)c1cccc(NC(=O)COC(=O)c2cncc(Br)c2)c1`, the Potency entry is “inactive”.

As for `CCCc1cnc(N2CCN(C(=O)c3ccc(F)cc3)CC2)nc1`, the Potency result was “inactive”.

Turning to `O=c1nc(N/N=C/C=C/c2ccccc2)cn[nH]1`, the Potency was 14.1 µM (active).

For `COc1cc(CNCc2ccccn2)ccc1OCc1ccccc1Cl`, the Potency entry is “inactive”.

Regarding `COC(=O)c1[nH]c2ccc(C)cc2c1NC(=O)CN1CCN(c2ccccc2)CC1`, the Potency result was “inactive”.

With `FC(F)(F)c1ccccc1N1CC1c1ccncc1` (configuration not stated), the Potency entry is “inactive”.

Turning to `O=C(/C=C/c1cc([N+](=O)[O-])ccc1OC(F)F)Nc1cccc([N+](=O)[O-])c1`, the Potency result is “inactive”.

`CCCCN1C[C@H](CSC)[C@@H](CC(=O)NC)C1=O`: the Potency result is “inactive”.

Turning to `CCCCCCCCCCC[N+](C)(C)CC/C=C1/c2ccccc2Sc2ccc(Cl)cc21`, the Potency entry was “inactive”.

For `COc1ccccc1C(=O)Nc1ccc(-c2cc(C(F)(F)F)nn2-c2ccccc2)cc1`, the Potency result is “inactive”.

`COc1ccc(-c2noc(C3CC(=O)N(c4cc(C)cc(C)c4)C3)n2)cc1` (configuration not stated): the Potency result was “inactive”.

Consider `COc1cc(C(=O)Nc2ccccc2C(=O)Nc2ccccn2)cc(OC)c1OC`, for which the Potency result is “inactive”.

`Cc1ccc2c(c1)-c1c(cnn1CC(=O)N(Cc1ccco1)C1CCCCC1)CO2`: the Potency entry was “inactive”.

In the case of `CSc1ccc(/C=C/c2nc3ccccc3n2S(=O)(=O)c2ccc(F)c(C)c2)cc1`, the Potency was 20 µM (active).

`COc1cccc(C(=O)Nc2cccc(-c3nnc(-c4ccccc4)o3)c2)c1`: the Potency result is “inactive”.

As to `CCOc1ccc(-c2nnc3ccc(SC(C)C)nn23)cc1`, the Potency entry is “inactive”.

With `CC(C)c1cc(Br)c(NC(=O)Nc2cccnc2)c(Br)c1`, the Potency entry was “inactive”.

As for `Cc1ccccc1CN1CCc2nc(N3CCN(c4ccccn4)CC3)ncc2C1`, the Potency was 15.8 µM (active).

For `C/C(N)=C(/C#N)C(=O)CSc1nc2scc(-c3ccc(F)cc3)c2c(=O)n1C`, the Potency result is “inactive”.

Take `CN(C)c1ccc(C(=O)N2CCCC(CCC(=O)N3CCN(c4ccccn4)CC3)C2)cc1` (configuration not stated): the Potency result is “inactive”.

For the molecule `CN(c1ccccc1)S(=O)(=O)c1ccc(Cl)c(C(=O)Nc2nc3ccccc3[nH]2)c1`, the Potency result is “inactive”.

Turning to `NC(=O)c1ccsc1NC(=O)CCS(=O)(=O)c1ccc(F)cc1`, the Potency entry is “inactive”.

In the case of `COc1cccc(C(=O)Nc2cccc(OCc3cc(=O)n4cccc(C)c4n3)c2)c1`, the Potency entry is “inactive”.

With `CCN(Cc1cc(=O)oc2cc(C)ccc12)c1ccccc1`, the Potency entry is “inactive”.

Turning to `CCN(CC)S(=O)(=O)c1ccc(C)c(NC(=O)CSc2nc3ccc(C)cc3[nH]2)c1`, the Potency result is “inactive”.

As for `COc1cccc(CNC(=O)c2cccc(S(=O)(=O)N3CCN(c4ccc(F)cc4)CC3)c2)c1`, the Potency result was “inactive”.

`COc1ccc(NC(=O)c2cc(-c3ccccn3)nc3ccccc23)cc1S(=O)(=O)N(C)C`: the Potency result was “inactive”.

With `O=C(NC(c1ccccc1)c1ccccc1)c1ccc(S(=O)(=O)C(F)F)cc1`, the Potency entry is “inactive”.

Consider `O=C(O)C1C2C=CC(C2)C1C(=O)Nc1ccc2c(c1)OCCO2` (configuration not stated), for which the Potency entry is “inactive”.

For the molecule `O=S(=O)(N/N=C\c1ccc2c(c1)OCO2)c1ccc(Cl)cc1`, the Potency entry was “inactive”.

Regarding `Cc1cc2ncc(-c3cccs3)nc2cc1C`, the Potency is 11.2 µM (active).

Take `COc1ccccc1OCC(=O)Nc1cc(S(=O)(=O)N2CCCCC2)ccc1N1CCCCC1`: the Potency entry is “inactive”.

On to `Cc1nc(NC(=O)c2cc3ccccc3o2)sc1C`, for which the Potency is 17.8 µM (active).

For `CSc1nc2ccc(NC(=O)c3ccccn3)cc2s1`, the Potency is 15.8 µM (active).

As to `Cc1occc1C(=O)NNC(=S)Nc1ccccc1`, the Potency entry is “inactive”.

As to `Cc1ccc2nc(/C(C#N)=C/c3ccc(-c4cccc(Cl)c4)o3)[nH]c2c1`, the Potency entry was “inactive”.

For `CC1Cc2nc(SCC(=O)N3CCN(c4ccccc4)CC3)n(C)c(=O)c2S1` (configuration not stated), the Potency result was “inactive”.

Take `CN1CCN(c2ncnc3c2[nH]c2ccc(F)cc23)CC1`: the Potency result is “inactive”.

As for `Cc1cc(C(=O)Nc2nc(C)c(C(=O)N(C)C)s2)ccc1[N+](=O)[O-]`, the Potency was 15.8 µM (active).

`O=C(c1cc2ccc3cccnc3c2[nH]1)N1CCCCC1`: the Potency was 14.1 µM (active).

Regarding `COc1ccc([N+](=O)[O-])cc1NC(=O)C(C)OC(=O)C1CCCC1` (configuration not stated), the Potency entry was “inactive”.

As to `COc1cc(/C=C2/CCc3ccccc3C2=O)cc(OC)c1OC`, the Potency entry is “inactive”.

As to `Cc1cccc(C)c1-n1nnnc1C(c1ccnc2ccccc12)N(CCN(C)C)Cc1ccccc1` (configuration not stated), the Potency result was “inactive”.

As to `COc1cccc(/C=N/NC(=O)CSc2nnc(C)n2-c2ccccc2)c1OC`, the Potency result is “inactive”.

Regarding `CCOC(=O)C1(Cc2ccccc2)CCN(Cc2cccn2-c2cccnc2)CC1`, the Potency entry was “inactive”.

With `CCOC(=O)CC1(C)NC(C(=O)O)C(C)(C)S1` (configuration not stated), the Potency entry was “inactive”.

On to `O=C1NC(=O)N(Cc2ccccc2)C(=O)/C1=C\N1CCCc2ccccc21`, for which the Potency result was “inactive”.

Take `Cc1ccc(S(=O)(=O)N(C)CCCC(=O)N2CCN(c3ccccn3)CC2)cc1`: the Potency was 22.4 µM (active).

As for `COc1ccc(-c2cc(=NC(CC(C)C)C(=O)O)c3cc(C)ccc3o2)cc1` (configuration not stated), the Potency entry is “inactive”.

Regarding `Nc1nc2ccccc2n1C(=O)c1ccc(F)cc1`, the Potency is 12.6 µM (active).

For `Cc1ccc(-c2nc(CCNC(=O)c3ccco3)cs2)cc1`, the Potency entry was “inactive”.

For the molecule `Cc1cc(=S)nc(-c2ccccn2)[nH]1`, the Potency result was “inactive”.

Regarding `COc1ccc(NC(=O)c2cc3ccccc3o/c2=N\NS(=O)(=O)c2ccc(C)cc2)cc1`, the Potency entry is “inactive”.

Take `Cc1ccc(F)c([C@H]2C3C=CCC(c4ccccc4)C3C(=O)N2Cc2ccccc2)c1` (some centres not stated): the Potency entry was “inactive”.

On to `CCc1cc(=O)[nH]c(SCc2nc(-c3ccc(C(F)(F)F)cc3)no2)n1`, for which the Potency entry is “inactive”.

In the case of `COc1ccccc1N=C1SCC(=O)N1c1ccccc1OC`, the Potency entry is “inactive”.

Take `N#CC1=C(N)C(C#N)(C#N)[C@H](c2ccoc2)[C@H]2CN(Cc3ccccc3)CC=C12`: the Potency result is “inactive”.

As to `Cc1oc(-c2cccs2)nc1CSCC(=O)N1CCC2(CC1)OCCO2`, the Potency entry is “inactive”.

`CCCNC(=O)c1ccc(-c2nc3ccccc3s2)s1`: the Potency was 14.1 µM (active).

Regarding `O=C(O)c1ccccc1-c1nc2ccccc2n1-c1ccccc1`, the Potency result was “inactive”.

Regarding `COc1ccc(-c2ccc(C(=O)N3CCN(C)CC3)c3occc23)c(C)c1`, the Potency result is “inactive”.

Turning to `Cc1ccc(-n2ncc3c(NC4CCCC4)ncnc32)cc1`, the Potency is 12.6 µM (active).

As for `O=C(CN1CCN(c2ccccn2)CC1)Nc1cccc(C(F)(F)F)c1`, the Potency entry is “inactive”.

As for `CC(=O)NNC(=S)NC(=O)C(c1ccccc1)c1ccccc1`, the Potency entry is “inactive”.

As to `CCOC(=O)c1nc2ccccc2s1`, the Potency result was “inactive”.

As to `Cc1ccc(OCc2nc(-c3ccccn3)no2)c(Br)c1`, the Potency is 20 µM (active).

As for `Cc1ccc(C(=O)Nc2cc(-c3nc4cc(Cl)ccc4o3)ccc2C)c(C)c1`, the Potency entry was “inactive”.

In the case of `CCC1(c2ccc(F)cc2)NC(=O)N(CC(=O)Nc2cc(S(=O)(=O)N(C)C)ccc2Cl)C1=O` (configuration not stated), the Potency result is “inactive”.

With `O=C(Nc1ccc(Cl)c(C(F)(F)F)c1)c1cc2nc(-c3ccc4c(c3)OCO4)cc(C(F)(F)F)n2n1`, the Potency result was “inactive”.

Consider `CN(C)N(Cc1ccccc1)C(=O)C(O)(c1ccccc1)c1ccccc1`, for which the Potency result is “inactive”.
